Bioassay records: PubChem, NMMLSC
CIT2 TOR yeast: modulators of CIT2-GFP expression in yeast, primary screen, S. cerevisiae, GFP fusion, multiplex flow cytometry, MLPCN library. S. cerevisiae CIT2-GFP strain, 3 h; 100 means same as DMSO wells. GFP response vs DMSO, % at 10 µM. 320,000 tested, 0.065% active;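 active means GFP response relative to DMSO above a set limit, near the screen mean plus 3 SD, cut at about 150% in these data; inconclusive means Fewer than 70 cells measured for a yeast strain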;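 further: ratio of well median GFP fluorescence to mean of DMSO wells on the plate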
LAP4-GFP MLPCN: modulators of LAP4-GFP expression in yeast, primary screen, S. cerevisiae, multiplex flow cytometry, MLPCN library. 3 h; median GFP as percent of DMSO wells. 320,000 tested, 0.34% active. GFP response vs DMSO, % at 10 µM;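 active means GFP response vs DMSO above a set limit, about the screen mean plus 3 SD, cut at about 150% in these data; inconclusive means under 70 cell events counted for the yeast strain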
AGP1 TOR yeast: modulators of AGP1-GFP expression in yeast TOR pathway, primary screen, cell-based, multiplex flow cytometry, S. cerevisiae, MLPCN library | 3 h; GFP as percent of DMSO wells | GFP response vs DMSO, % at 10 µM | 320,000 tested, 0.02% active | AID 2066, 2009;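 active means GFP response relative to DMSO above a set limit, near screen average plus 3 SD, cut at about 150% in these data; inconclusive means fewer than 70 cells counted for the yeast strain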;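 further: median GFP channel fluorescence of the gated AGP1 strain per well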
RPL19A TOR yeast: RPL19A-GFP expression modulators in yeast, primary screen, cell-based, S. cerevisiae, multiplex flow cytometry, MLPCN | S. cerevisiae RPL19A-GFP strain, 3 h; hits give low values | percent response vs DMSO, % at 10 µM | 330,000 tested, 0.3% active | AID 2025, 2009;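 active means percent response vs DMSO below 50%; inconclusive means fewer than 70 events counted for the yeast strain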;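 further: median channel GFP fluorescence of the barcoded RPL19A-GFP strain; ratio of sample median GFP to plate DMSO average so 100% = DMSO; lower means less RPL19A-GFP as with rapamycin TOR inhibition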
Efflux pump inh: inhibitors of Candida efflux pumps in yeast, primary screen, S. cerevisiae, Nile Red, multiplex; S. cerevisiae Candida pump triplex; 330,000 tested, 0.44% active; inhibition, % at 10 µM; AID 485275, 2010;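 active means plate passing quality check with inhibition over a set limit, or well fluorescence over plate mean plus 4 SD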;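 further: Nile Red retained in pooled yeast measured as flow cytometry median fluorescence; 0% = buffer negative control and 100% = Enniatin B positive control; higher means more Nile Red kept so more efflux inhibition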
MEP2 TOR yeast: modulators of MEP2-GFP levels in yeast, primary screen, S. cerevisiae, multiplex flow cytometry, MLPCN library. S. cerevisiae MEP2-GFP strain, 3 h; 100% = DMSO control level. 330,000 tested, 0.51% active. GFP response vs DMSO, % at 10 µM;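 active means GFP response versus DMSO above a set limit, roughly screen mean plus 3 SD, cut at about 180% in these data; inconclusive means fewer than 70 cells counted for a yeast strain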;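 further: median GFP fluorescence of the barcode-gated MEP2-GFP cells per well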
The depositor's hits bear a star; ? = inconclusive; · = no result shown; [ ] = dose if it differs, or a comment. A selection: hits, their analogues and other compounds. The true share with any hit is near 1.3%.

SMILES	CIT2 TOR yeast	LAP4-GFP MLPCN	AGP1 TOR yeast	RPL19A TOR yeast	Efflux pump inh	MEP2 TOR yeast
O=C(c1cc(NC(=O)C23CC4CC(CC(C4)C2)C3)cc(NC(=O)C23CC4CC(CC(C4)C2)C3)c1)N1CCCCC1	108	104	104	101	1.1*	103
N=c1c(C(=O)NC2CCCCC2)cc2c(=O)n3ccccc3nc2n1CC1CCCO1 (configuration not stated)	?	?	?	44*[may fluoresce violet]	0	?
O=C(NCCN1CCOCC1)c1cc(-c2ccc(F)cc2)nc2ccccc12	105	102	102	95	0	85
CCOC(=O)c1c2ccccc2[n+]([O-])n1[C@@H](C)C(N)=O	?	105	?	30*[may fluoresce violet]	0	281*[may fluoresce violet]
CCOc1ccc(N(CC(=O)N2CCCCCC2)S(=O)(=O)c2ccc(C)cc2)cc1	104	102	102	99	0	98
COc1ccc(Cn2c(=N)c(C(=O)NC3CCCCC3)cc3c(=O)n4ccccc4nc32)cc1	86	92	78	94	0	98
CC1(C)Cc2c(cnn2-c2cccc(F)c2)C(NC(=O)CCc2cnccn2)C1 (configuration not stated)	112	100	111	102	0	112
O=C(CSc1ccccc1)Nc1cc(S(=O)(=O)N2CCOCC2)ccc1N1CCOCC1	94	97	99	97	0	102
Cc1cc(C)nc(/N=C(/NC(=O)c2ccccc2)Nc2ccccc2)n1	?	101	·	33*[may fluoresce violet]	0	444*[may fluoresce violet]
O=C(Nc1c(-c2ccccc2)nc2ccccn12)c1cccc(F)c1	101	99	100	106	0	105
O=C(N/N=C/c1ccc(-c2ccc(Br)cc2)o1)c1ccc2c(c1)OCO2	84	162*	90	92	0	91
COc1ccc(N2CCN(CC(=O)Nc3ccc(-n4cnnn4)cc3)CC2)cc1	107	97	101	100	0	96
Cc1cc(=O)oc2cc(NS(=O)(=O)c3ccccc3)ccc12	?	93	26	60	0	561*[may fluoresce violet]
COc1ccc(/C=C(/NC(=O)c2ccccc2)C(=O)NCc2ccco2)cc1	?	62	?	46*[may fluoresce violet]	0	?
O=C(C[C@@H]1C/C=C/CC[C@H](Cc2ccc(F)cc2)C(=O)OC[C@@H](Cc2ccccc2)NC1=O)N[C@H](CO)Cc1ccccc1	86	89	104	92	0	100
COc1ccc(C(=O)c2ccccc2)cc1	106	110	101	108	0	109
CC(=O)c1ccc(N2CCN(S(=O)(=O)c3ccc4c(c3)CC(C)N4C(C)=O)CC2)cc1 (configuration not stated)	86	86	17	37*	0	121
COC(=O)c1cc(NC(=O)c2c(Cl)nc3sccn23)cc(C(=O)OC)c1	90	84	101	95	0	188*
CCOC(=O)C1=CCN(Cc2ccccc2)CC1	77	89	78	104	0	109
COc1cccc(NC(=O)C(C#N)Cc2ccncc2)c1 (configuration not stated)	100	98	114	104	0	94
Cc1cnc(C(=O)N2CCN(S(=O)(=O)c3ccc(F)c(F)c3F)CC2)cn1	101	96	96	99	0	95
O=C1c2ccccc2CCc2ccc(Br)cc21	97	98	98	96	0	89
CN(C)c1ccc(NC(=O)CSc2nc3ccccc3c(=O)n2CC2CCCO2)cc1 (configuration not stated)	?	78	?	54	0	214*[may fluoresce violet]
N=c1c(C(=O)NCc2ccco2)cc2c(=O)n3ccccc3nc2n1C1CCCC1	?	89	81	59	0	269*[may fluoresce violet]
COc1ccccc1NC(=O)COC(=O)c1ccc([N+](=O)[O-])s1	?	53	10	21*[may fluoresce violet]	0	105
SMILES	CIT2 TOR yeast	LAP4-GFP MLPCN	AGP1 TOR yeast	RPL19A TOR yeast	Efflux pump inh	MEP2 TOR yeast
Cc1oc2c(CN3CCOCC3)c(O)ccc2c(=O)c1-c1ccccc1	99	95	105	95	0	102
CCOc1ccccc1C1N=C(c2ccc(OC)cc2)CC(c2ccccc2O)N1 (configuration not stated)	89	167*	85	99	0	100
CSc1nnc(Cc2cc(=O)[nH]c(=O)[nH]2)n1-c1cccc(C)c1	?	96	17	53	0	225*[may fluoresce violet]
CCOC(=O)[C@H]1[C@H]2COc3ccc(OC)cc3[C@H]2N2C(=O)CNC(=O)[C@@]12C	99	89	93	92	0	91
Cc1onc(-c2ccccc2)c1C(=O)NC1CCC(C)CC1 (configuration not stated)	101	121	111	105	0	110
O=S(=O)(Nc1cccc(S(=O)(=O)N2CCCC2)c1)c1cccc(Br)c1	95	81	90	91	0	89
Cc1ccc(S(=O)(=O)NCC(=O)OCCOc2cccc(Cl)c2)cc1	85	96	94	98	0	96
COc1cccc(NC(=O)Cc2ccccc2)c1	87	108	78	98	0	86
CCCN(CCC)c1ccc(/C=C/c2ccc3cc(OCC)ccc3n2)cc1	?	96	15	76	0	231*[may fluoresce violet]
COc1ccc(CCC(=O)OCc2csc(CC(=O)Nc3ccc(C)cc3)n2)cc1OC	103	104	99	94	0.9*	97
COc1cc(/C=C/C(=O)O[C@H]2[C@H](O[C@@H]3O[C@@H](C)[C@H](O)[C@@H](O)[C@H]3O)[C@@H](O)[C@H](OCCc3ccc(O)c(OC)c3)O[C@@H]2CO)ccc1O	105	106	103	103	0	103
CC(OC(=O)c1cccc(-n2cnnn2)c1)C(=O)Nc1ccc(F)cc1Cl (configuration not stated)	100	101	105	95	0	104
Cc1[nH]c2ccccc2c1C(=O)C(C)OC(=O)C1CCC1 (configuration not stated)	64	189*	57	68	0	103
COCC(=O)Nc1cc([N+](=O)[O-])ccc1C	102	92	31	·	0	216*
CCCCNC(=O)c1ccc2c(SCC(=O)O)c3c(nc2c1)CCCC3	103	110	98	104	0	185*
Cn1c(=O)c2c(nc(SCC(=O)N3CCCCCC3)n2C)n(C)c1=O	86	91	95	96	0	96
Cc1ccc(-c2cc(C(=O)Nc3c(C)n(C)n(-c4ccccc4)c3=O)[nH]n2)c(O)c1C	111	101	102	97	0	95
CCCCOc1cccc(/C=C(\C#N)C(=O)NC2CC2)c1	120	175*	83	98	0	100
COc1ccc(Cl)cc1C(=O)n1cnc2ccccc21	109	87	102	105	0	109
CSc1nc(C)c(CCOCc2ccccc2)c(=O)[nH]1	?	69	?	64	0	233*[may fluoresce violet]
